TGFb inhibitor: qHTS for Inhibitors of TGF-b; HepG2 CAGA-GFP TGF-b/SMAD3 reporter, GFP fluorescence, 18 h; TGF-beta stimulated, 500 pg/mL final; Potency, µM (highest dose often 46.1 µM), usual class: inhibitors; actives 1.2% (n = 410,000); AID 588855, 2011; further: nearly all actives have a fitted effect of over 65% in size
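First, reporter cells (HEPG2 CAGA-GFP) rested 2 h at 37 degrees C. Next, compounds were pinned in and TGF-beta added to 500 pg/mL final. After 18 h, GFP was imaged per cell and summed per well.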
DT40 TDP1 no CPT: qHTS for Inhibitors of human tyrosyl-DNA phosphodiesterase 1 (TDP1): qHTS in cells in absence of CPT. DT40 Tdp1-/- hTDP1 cells, no CPT, ATP luminescence, 48 h. actives 15% (n = 420,000). Potency, µM (titrated, usually from 46.2 µM), usual class: inhibitors. AID 686978, 2013; further: nearly all actives have a fitted effect of over 55% in size
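Camptothecin absent (DMSO only). Human TDP1-complemented DT40 knockout cells, 400 cells/well, 37 °C for minimum 48 hr; ATP measured via CellTiter-Glo, 30 min dark incubation, luminescence.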
TDP1 block: qHTS Assay for Inhibitors of Tyrosyl-DNA Phosphodiesterase (TDP1); recombinant TDP1, AlphaScreen DNA substrate cleavage; Potency, µM (series often up to 130 µM), hits mostly inhibitors; actives 0.28% (n = 350,000); further: nearly all actives have a fitted effect of over 40% in size
Target sequence (Q9NUW8 whole entry, looked up): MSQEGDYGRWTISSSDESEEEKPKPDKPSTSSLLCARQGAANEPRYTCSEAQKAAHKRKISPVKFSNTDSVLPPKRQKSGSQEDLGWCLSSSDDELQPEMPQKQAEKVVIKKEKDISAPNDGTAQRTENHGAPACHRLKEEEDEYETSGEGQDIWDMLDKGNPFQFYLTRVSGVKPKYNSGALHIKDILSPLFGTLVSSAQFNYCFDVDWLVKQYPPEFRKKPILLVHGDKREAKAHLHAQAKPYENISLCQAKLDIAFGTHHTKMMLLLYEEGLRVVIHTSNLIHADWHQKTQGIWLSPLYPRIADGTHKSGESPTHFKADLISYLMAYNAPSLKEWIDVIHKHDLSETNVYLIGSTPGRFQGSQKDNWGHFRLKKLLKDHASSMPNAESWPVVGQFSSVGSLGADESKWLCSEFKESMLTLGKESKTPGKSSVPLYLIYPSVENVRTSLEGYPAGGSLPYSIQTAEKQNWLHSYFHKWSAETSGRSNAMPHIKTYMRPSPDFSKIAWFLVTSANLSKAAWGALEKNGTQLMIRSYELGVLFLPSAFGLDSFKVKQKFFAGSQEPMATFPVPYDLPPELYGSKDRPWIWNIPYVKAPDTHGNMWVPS
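Recombinant human Tdp1 (E. coli-expressed, 1 nM final) preincubated with compounds 15 min at room temperature, then 5'-biotin/3'-phosphotyrosine-FITC DNA substrate (15 nM final) added for 5 min. AlphaScreen beads (10 ug/ml final) added 10 min; cleavage lowers signal.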
IL-1B inflam inh: qHTS for Inhibitors of Inflammasome Signaling: IL-1-beta AlphaLISA Primary Screen | THP-1 LPS/ATP IL-1B secretion, AlphaLISA, 16 h; stronger effect = lower value | activity change, % at 57.5 µM | actives 4.7% (n = 360,000) | AID 743279, 2014; in the data active means activity change below about -50%; inconclusive means mostly about -30% to -49%
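THP-1 cells pretreated 1 hr with compounds (up to 57.5 uM final), then stimulated with LPS (250 ng/mL final) plus ATP (1.25 mM final); secreted IL-1B measured by AlphaLISA after 16 hr, decreased signal indicating inhibition.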
DT40 TDP1 CPT: qHTS for Inhibitors of human tyrosyl-DNA phosphodiesterase 1 (TDP1): qHTS in cells in presence of CPT | chicken DT40 Tdp1-/-;hTDP1 cells + 20 nM CPT, ATP luminescence, 48 h | Potency, µM (doses to about 46.2 µM), most hits filed as inhibitors | actives 12% (n = 420,000) | AID 686979, 2013; further: nearly all actives have a fitted effect of over 55% in size
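Chicken DT40 Tdp1-/- cells stably complemented with human TDP1 were seeded at 400 cells/well in medium containing 20 nM camptothecin, exposed to pin-transferred compounds, and grown at 37 °C for at least 48 hr. Viability was read as ATP luminescence.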
HepG2 tox: qHTS for Inhibitors of TGF-b: Cytotox Counterscreen; HepG2 CAGA-GFP viability, ATP luminescence, 18 h; Potency, µM (titrated, usually from 46.1 µM), actives largely listed as cytotoxic; actives 0.76% (n = 410,000)
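CellTiter-Glo luminescence gave cytotoxicity after 18 hours at 37 degrees C. The cells were HepG2 CAGA-GFP in 1% FBS DMEM, stimulated with 500 pg/mL TGF-beta after compound addition. %Activity was normalised to no-cell wells (complete cell-killing) and DMSO (no toxicity), and curves were fitted and classified.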
A number is an active result; . = inactive; ? = inconclusive; / = not tested or not shown; [ ] = dose if it differs, or a comment. A selection: hits, their analogues and other compounds. The true share with any hit is near 19%. Unless noted, the call rests on the fitted dose curve; in most records, active means well fitted curve in the direction sought with a large enough effect; inconclusive means small, poorly fitted or top-dose-only effect, or another doubt; inactive means no such curve, though single readings can be large; an effect the other way counts as inactive or inconclusive.

SMILES | TGFb inhibitor | DT40 TDP1 no CPT | TDP1 block | IL-1B inflam inh | DT40 TDP1 CPT | HepG2 tox
CCCCn1c(O)c(/C=C2\C=Nc3ccccc32)c(=O)[nH]c1=O | . | . | / | . | . | .
COc1ccc(CNCCc2ccccc2F)c(OC)c1C | . | 23µM | / | -65 | 15µM | .
C[C@]12CC[C@@H](O)CC1CCC1C2CC[C@]2(C)C(=O)CC[C@@H]12 (stereo partly drawn) | / | / | . | / | / | /
COc1cccc(OC)c1C1=NCC(=O)Nc2c1oc1ccc(Br)cc21 | 16µM | 0.92µM | . | . | 0.92µM | .
COc1ccc(CCCc2nnc(SCC(=O)Nc3ccc(C)c(C)c3)o2)cc1 | ? | ? | . | . | ? | .
Cc1onc(-c2ccccc2)c1C(=O)Nc1ccc(S(=O)(=O)N2CCCC2)cc1 | . | . | . | . | ? | .
Cc1cccc(Cc2cnc[nH]2)c1C | / | . | / | / | . | /
C/C(=N\OC(=O)NC(C)C)c1sc(-c2ccc(Cl)cc2)nc1C | . | 18.4µM | . | . | ? | .
CC(C)(N)Cc1ccc(Cl)cc1 | / | . | . | / | ? | /
O=C(Cn1c(=O)oc2cc(S(=O)(=O)NCc3ccccc3)ccc21)Nc1cccc(F)c1 | ? | ? | . | / | ? | .
C[C@@H]1CCC2[C@@H](C)C(=O)O[C@@H]3OC4(C)CCC1[C@@]23OO4 (stereo partly drawn) | . | 8.2µM | . | . | 4.11µM | .
Cc1c(C(=O)N2CCC3(CC2)OCCO3)oc2ccc(S(=O)(=O)N3CCOCC3)cc12 | . | . | . | . | . | .
C[C@@H]1CC[C@H]2[C@@H](C)C(=O)O[C@@H]3O[C@@]4(C)CC[C@@H]1[C@]32OO4 | . | 4.11µM | / | . | 0.651µM | .
O=C(C1CCCCC1)N1CCC(c2nc3c(nnn3Cc3c(F)cccc3Cl)c(=O)[nH]2)CC1 | . | ? | . | . | . | .
Cc1cccc(-n2c(/C=C\c3cccc(Br)c3)nc3ccccc3c2=O)c1 | . | ? | . | / | ? | .
COc1ccc(NC(=O)CSc2oc(-c3cccs3)nc2S(=O)(=O)c2ccccc2)c(OC)c1 | . | 23.1µM | . | / | 20.6µM | .
CCOC(=O)Cn1c(=O)oc2cc(S(=O)(=O)Nc3cc(OC)cc(OC)c3)ccc21 | ? | 20.6µM | . | / | 16.4µM | .
COc1ccc2nc(NC(=O)CCc3nc(C4=CCN(C)CC4)no3)sc2c1 | . | . | . | . | . | .
C[C@]12CCC3[C@@H](CC[C@H]4C[C@@H](O)CC[C@]34C)C1CCC2=O (stereo partly drawn) | . | ? | / | . | ? | .
Cc1cc(N(C)C)ccc1N=Nc1ccc(N)cc1 | . | 13µM | / | . | ? | .
C[N+]1(CC2COC(c3ccccc3)(c3ccccc3)O2)CCCCC1 (stereo not drawn) | / | 18.8µM | / | / | ? | /
COc1ccc(CNCCc2c[nH]c3ccccc23)c(OC)c1C | . | 7.3µM | / | / | 5.8µM | .
Cc1ccc(NC(=O)COC(=O)CCc2c[nH]c3ccccc23)cc1[N+](=O)[O-] | . | . | . | . | ? | .
O=C(c1csnn1)N1CCC2(CC1)CN(Cc1ccncc1)C2 | / | . | / | / | . | /
CC1(C)C(=O)CC[C@@]2(C)C1=CCC1C2CC[C@]2(C)C(=O)CCC12 (stereo partly drawn) | . | ? | . | . | 16µM | .
SMILES | TGFb inhibitor | DT40 TDP1 no CPT | TDP1 block | IL-1B inflam inh | DT40 TDP1 CPT | HepG2 tox
O=C(c1ccc(C(F)(F)F)cc1)C1CCCN(Cc2ccc(CO)o2)C1 (stereo not drawn) | . | ? | . | . | ? | .
O=c1[nH]c(=O)n(Cc2ccccc2Cl)c(O)c1/C=C1/C=CC=N1 | . | 5.8µM | . | . | 5.8µM | .
NCCc1ccc(O)c(O)c1 | . | 4.6µM | / | . | 5.2µM | .
COc1cc2c(c(OC)c1OC)-c1ccc(O)c(=O)cc1[C@H](N)CC2 | / | / | .[21 µM] | / | / | /
COc1ccc(CN2CCN(c3ncnc4sc5c(c34)CCCC5)CC2)cc1F | / | 5.2µM | / | / | 8.2µM | .
CNC(C(=O)c1ccccc1)C(OC)c1cccc([N+](=O)[O-])c1 (stereo not drawn) | . | . | . | . | . | .
COc1ccc(OCC(=O)N2CCN(Cc3cc(=O)n4nc(-c5ccccc5C)sc4n3)CC2)cc1 | . | 10µM | . | / | 15µM | .

High-throughput results (PubChem BioAssay)
